Here are results for 25 compounds from PubChem BioAssay (Tox21).

The nature of experiment [1]: qHTS RealTime-Glo MT Cell Viability Assay in HepG2 cells - 40 hour (AID 1224870). Also: nearly all actives have a fitted effect of over 50% in size. The essentials: (§1)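 HepG2 cells (600/well) mixed with RealTime-Glo MT reagent, settled 5 h at 37 C/5% CO2 before compound addition. Nonlytic NanoLuc luminescence from viable-cell prosubstrate reduction read repeatedly during 40 h treatment at 37 C.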
Experiment [2] can be described thus: A CellTox Green Cytotoxicity Assay to monitor cytotoxicity in HEK293 cells - 40 hour (AID 1224871). Also: nearly all actives have a fitted effect of over 45% in size. The essentials:
(§2)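 Fluorescence from a DNA-binding dye excluded by viable cells was measured repeatedly in the same HEK293 wells (600 cells/well) during continuous compound exposure at 37 C. Each assay gives one read point: 0, 8, 16, 24, 32 or 40 h.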

A short description of experiment [3]: qHTS RealTime-Glo MT Cell Viability Assay in HEK293 cells - 16 hour (AID 1224872). Also: nearly all actives have a fitted effect of over 50% in size. Also: potency is read from the fitted curve at half-maximal effect. As to activity change, negative = cytotoxicity: top concentration of the series differs between compounds. Put shortly:
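HEK293 cells seeded with NanoLuc/prosubstrate reagent, rested 5 h at 37 C, then dosed and kept at 37 C up to 40 h. Nonlytic real-time luminescence from viable cells read at 0, 8, 16, 24, 32 and 40 h.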
Background: qHTS replaces the single test concentration by a dilution series.

Experiment [4] in a line: qHTS RealTime-Glo MT Cell Viability Assay in HepG2 cells - 8 hour (AID 1224873). Also: nearly all actives have a fitted effect of over 55% in size. Put shortly:
as §1

Experiment [5] in a line: qHTS RealTime-Glo MT Cell Viability Assay in HEK293 cells - 40 hour (AID 1224874). Also: nearly all actives have a fitted effect of over 50% in size. Also: potency is read from the fitted curve at half-maximal effect. The note with it: RealTime-Glo luminescence; max response: stronger effect = lower value. Put shortly:
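Luminescence, which tracks viable cell number through reduction of the prosubstrate to a NanoLuc substrate, was read over continuous 37 C culture. Cells (600/well) were premixed with reagent and rested 5 h before 23 nL of compound in DMSO was pinned.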

A short description of experiment [6]: A CellTox Green Cytotoxicity Assay to monitor cytotoxicity in HEK293 cells - 24 hour (AID 1224875). Also: series mostly up to about 77 µM; nearly all actives have a fitted effect of over 45% in size. The essentials:
as §2

The nature of experiment [7]: A CellTox Green Cytotoxicity Assay to monitor cytotoxicity in HepG2 cells - 16 hour (AID 1224876). Also: nearly all actives have a fitted effect of over 45% in size. The essentials:
(§3)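 Real-time cytotoxicity: fluorescence of a cell-impermeant cyanine dye binding DNA of dead HepG2 cells, measured repeatedly (0–40 h) during compound exposure at 37 C. Cells seeded 600/well with reagent, dosed after 5 h.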

A short description of experiment [8]: qHTS RealTime-Glo MT Cell Viability Assay in HepG2 cells - 32 hour (AID 1224877). Also: nearly all actives have a fitted effect of over 55% in size. The essentials: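 HepG2 cells (600/well) were dispensed with RealTime-Glo reagents, incubated 5 h at 37 °C, then treated with compounds in DMSO for up to 40 h. Nonlytic NanoLuc luminescence reflecting viable cells was read at each stated time point.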
A short description of experiment [9]: A CellTox Green Cytotoxicity Assay to monitor cytotoxicity in HepG2 cells - 24 hour (AID 1224878). Also: nearly all actives have a fitted effect of over 45% in size. The essentials: as §3
Experiment [10] in a line: A CellTox Green Cytotoxicity Assay to monitor cytotoxicity in HepG2 cells - 40 hour (AID 1224879). Also: nearly all actives have a fitted effect of over 40% in size. Put shortly:
as §3

Records with an inconclusive call do not appear. Values without a mark were called inactive. The source made the active and inactive calls. Calls follow the shape of the dose curve; as a rule, active = well fitted curve in the direction sought with a large enough effect in the repeat runs; inconclusive = weak or mixed curves; inactive = no such curve, though single readings can be large; an effect the other way counts as inactive or inconclusive.
% is scaled to controls: 0 for no effect and ±100 for the full control effect.

On to `CNC(=O)Oc1ccccc1C(C)C`, for which the Potency result in experiment [1], in experiment [2], in experiment [3], in [6], in experiment [7] and in experiment [8] was “inactive” in each case. Besides, the Potency result in experiment [9] and in [10] was “inactive” each time. In addition, the call in experiment [4] was inactive. Further, in experiment [5], the max response is 3.33%.
For the compound `CC(C)[C@]12CC(=O)[C@H](C)[C@H]1C2`, the Potency entry in experiment [1], in [2], in experiment [3], in experiment [6], in [7] and in experiment [8] was “inactive” throughout. For the same compound, the Potency result in experiment [9] and in [10] was “inactive” each time. Moreover, in experiment [4], the call was inactive. Besides, the max response in experiment [5] is -4.49%.
Take `C=CC(=O)OCCN(C)C`: the Potency result in experiment [1], in [2], in experiment [3], in experiment [6], in [7] and in experiment [8] was “inactive” in each case. In addition, the Potency entry in [9] and in [10] was “inactive” in each case. In addition, in experiment [4], the compound was called inactive. The max response in [5] is 14.5%.
Consider `CCCOc1nn(C(=O)NS(=O)(=O)c2ccccc2C(=O)OC)c(=O)n1C`, for which the Potency entry in experiment [1], in [2], in [3], in experiment [6], in experiment [7] and in [8] was “inactive” in each case. Further, the Potency entry in experiment [9] was “inactive”. For the same compound, the result in [4] was inactive. In experiment [5], the max response is 22.1%.
Turning to `O=C/C=C/c1ccco1`, the Potency entry in experiment [1], in experiment [2], in experiment [3], in experiment [6], in [7] and in experiment [8] was “inactive” in each case. Further, the Potency entry in experiment [9] and in experiment [10] was “inactive” throughout. Besides, the result in experiment [4] was inactive. Also, the max response in experiment [5] was 3.04%.
As for `O=[N+]([O-])c1cccc(CCl)c1`, the Potency entry in experiment [1], in [2], in experiment [3], in [6], in experiment [7] and in [8] was “inactive” in each case. The Potency entry in experiment [9] and in experiment [10] was “inactive” in each case. In addition, the compound was called inactive in experiment [4]. Moreover, the max response in experiment [5] was 6.77%.
In the case of `COc1ccccc1OC`, the Potency entry in experiment [1], in experiment [2], in experiment [3], in experiment [6], in experiment [7] and in experiment [8] was “inactive” in each case. Also, the Potency entry in experiment [9] is “inactive”. Further, the compound was called inactive in [4]. In [5], the max response was 0.0799%.
In the case of `CN(C)CCc1c[nH]c2cccc(OP(=O)(O)O)c12`, the Potency entry in [1], in experiment [2], in experiment [3], in experiment [6], in experiment [7] and in experiment [8] was “inactive” in each case. The Potency entry in [9] is “inactive”. In addition, the compound was classed as inactive in experiment [4]. The max response in experiment [5] is -0.389%.
Consider `CC(Cc1ccccc1)NCCn1cnc2c1c(=O)n(C)c(=O)n2C` (centres undefined), for which the Potency entry in [1], in experiment [2], in [6], in experiment [7], in experiment [8] and in experiment [9] was “inactive” each time. In experiment [10], the Potency entry was “inactive”. For the same compound, the Potency is 15.3 µM (active) in experiment [3] and 24.2 µM (active) in experiment [5]. For the same compound, in experiment [4], the result was inactive.
Consider `CCN[C@@H](C)Cc1cccc(C(F)(F)F)c1`, for which the Potency entry in experiment [1], in experiment [2], in [3], in [6], in [7] and in [8] was “inactive” in each case. Moreover, the Potency result in experiment [9] and in experiment [10] was “inactive” each time. The call in experiment [4] was inactive. In addition, the max response in experiment [5] was 2.94%.
As to `C[C@@H](N)[C@@H](O)c1ccccc1`, the Potency result in experiment [1], in [2], in experiment [3], in experiment [6], in experiment [7] and in experiment [8] was “inactive” in each case. In addition, the Potency entry in experiment [9] and in [10] was “inactive” throughout. For the same compound, the compound was classed as inactive in experiment [4]. Further, in [5], the max response is 1.05%.
Regarding `CC(=O)OCC1=C(C(=O)O)N2C(=O)[C@@H](N)[C@H]2SC1`, the activity change, negative = cytotoxic is 3.09% [at 15.8 µM] in experiment [1] and 0.0723% [at 15.8 µM] in [8]. Besides, the cytotoxicity increase is -4.55% [at 15.8 µM] in experiment [2] and 0.706% [at 15.8 µM] in experiment [7]. Further, the activity change, negative = cytotoxicity in [3] was 5.5% [at 15.8 µM]. Further, the viability change, negative = cytotoxic in experiment [4] is 1.05% [at 15.8 µM]. For the same compound, the activity change in experiment [6] was 11.8% [at 15.8 µM, stronger effect = higher value].
On to `CCNc1nc(Cl)nc(NC(C)(C)C)n1`, for which the Potency result in experiment [1], in experiment [2], in [3], in [6], in experiment [7] and in [9] was “inactive” in each case. Also, the Potency result in experiment [10] is “inactive”. For the same compound, the call in [4] was inactive. The max response in [5] was -11%.
Consider `CCOC(=O)COc1ccc(Cl)cc1Cl`, for which the Potency entry in experiment [1], in experiment [2], in experiment [3], in experiment [6], in [7] and in experiment [8] was “inactive” each time. Also, in experiment [10], the Potency result was “inactive”. Also, the compound was called inactive in experiment [4]. Further, the max response in experiment [5] was -3.04%.
Regarding `CCOC(=O)Nc1cccc(OC(=O)Nc2ccccc2)c1`, the Potency entry in experiment [1], in [2], in experiment [3], in experiment [6], in [7] and in experiment [8] was “inactive” in each case. Besides, in experiment [4], the compound was classed as inactive.
As to `CCCCCCCC(=O)Cl`, the Potency result in experiment [1], in [2], in [3], in experiment [6], in experiment [7] and in experiment [8] was “inactive” throughout. Also, the Potency entry in experiment [9] was “inactive”. Also, in experiment [4], the result was inactive.
Regarding `COC(=O)c1ccccc1CS(=O)(=O)NC(=O)Nc1nc(OC)cc(OC)n1`, the Potency entry in experiment [1], in experiment [2], in experiment [3], in [6], in [7] and in experiment [8] was “inactive” each time. In addition, the Potency entry in experiment [10] is “inactive”. For the same compound, the outcome in experiment [4] was inactive. Besides, the max response in [5] is 1.53%.
On to `C=C(C)[C@H]1CN[C@H](C(=O)O)[C@H]1CC(=O)O`, for which the Potency result in [1], in experiment [2], in experiment [3], in [6], in experiment [7] and in experiment [8] was “inactive” each time. Besides, the Potency entry in experiment [9] and in [10] was “inactive” each time. The compound was classed as inactive in experiment [4].
Turning to `CN1C(=O)COc2c(C(=O)NC3CN4CCC3CC4)cc(Cl)cc21` (centres undefined), the Potency entry in [1], in experiment [2], in experiment [3], in experiment [6], in [7] and in [9] was “inactive” each time. Moreover, in [10], the Potency entry is “inactive”. Further, the compound was classed as inactive in [4]. Besides, the max response in [5] is 3.5%.
As to `COP(=O)(O)OC`, the Potency entry in experiment [1], in experiment [2], in [3], in experiment [6], in experiment [7] and in experiment [9] was “inactive” each time. The compound was called inactive in experiment [4]. Also, in experiment [5], the max response was -2.51%.
For the compound `CCCCCCCCBr`, the Potency result in experiment [1], in experiment [2], in [3], in [6], in [7] and in [10] was “inactive” throughout. Also, the compound was classed as inactive in [4]. The max response in experiment [5] was 2.41%.
For `CN=CNc1ccc(C)cc1C`, the Potency result in [1], in experiment [2], in [3], in experiment [6], in [7] and in experiment [8] was “inactive” each time. The Potency entry in experiment [9] and in experiment [10] was “inactive” each time. In experiment [4], the compound was classed as inactive.
For the compound `O=C1CC(=O)NC(=O)N1`, the Potency result in [1], in experiment [2], in experiment [3], in [6], in experiment [7] and in [8] was “inactive” each time. For the same compound, in experiment [9], the Potency result is “inactive”. Besides, the result in [4] was inactive.
Consider `CCc1cc(OC)c(C[C@H](C)N)cc1OC`, for which the Potency entry in [1], in experiment [2], in experiment [3], in experiment [6], in [7] and in experiment [8] was “inactive” throughout. Further, the Potency result in experiment [9] was “inactive”. In experiment [4], the call was inactive.
As to `NCC1(CC(=O)O)CCCCC1`, the Potency result in experiment [1], in [2], in [3], in experiment [6], in experiment [7] and in experiment [8] was “inactive” each time. Besides, the Potency result in experiment [9] and in [10] was “inactive” throughout. Moreover, the outcome in experiment [4] was inactive.
